From PubChem BioAssay AID485364 (National Center for Advancing Translational Sciences (NCATS), 2010) come the findings set out here.

Among all 360,000 compounds or so, about 11,000 (3.1%) were called active. Another 4% or so got no clear call; they are omitted. For the sample, actives were picked, then their nearest neighbours and some compounds at random. Values without a mark were called inactive. Calls come from the whole dose curve; as a rule, active = well fitted inhibition curve with a large enough effect; inconclusive = small, poorly fitted or top-dose-only effect; inactive = no such curve, though single readings can be large or run the other way.
% is set by controls: 0 for no effect and ±100 for the full control effect; potency is the fitted concentration of half-maximal effect.

The target of this assay is Schistosoma mansoni thioredoxin glutathione reductase (TGR) (UniProt Q962Y6). Kind of assay: qHTS Assay for the Inhibitors of Schistosoma Mansoni Peroxiredoxins. Note: nearly all actives have a fitted effect of over 60% in size. Conditions: purified TGR, DTNB reduction, TNB absorbance 405 nm; series mostly up to 114 µM; activity change, negative = inhibition: at the top concentration. The essentials: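 TGR 20 nM + NADPH 100 uM (dispensed conc.), cpd preinc 15 min RT; start with NADPH (500 uM addition) then DTNB (15 mM addition). Kinetic TNB absorbance, 405 nm filter. Four-parameter Hill fit across titration.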
On to `COc1cccc(-n2c(SCC(=O)c3c[nH]c4ccccc34)nc3ccccc3c2=O)c1`, for which the “activity change, negative = inhibition” value was 1.41%.

Consider `COc1ccc(Nc2ncc(C(=O)Nc3cc(C)ccc3OC)c3ccccc23)cc1`, for which the “activity change, negative = inhibition” value is -2.37%.

Regarding `CCOC(=O)c1ccc(NC(=O)Cn2c(=O)n(-c3ccc(C)cc3)c(=O)c3c2cnn3C)cc1`, the “activity change, negative = inhibition” value was 1.17%.

With `COc1ccc(N2C(=O)CC(N3CCC(C(N)=O)CC3)C2=O)cc1` (configuration not stated), the Potency is 14.1 µM (active).

In the case of `Cc1c(NC(=O)CCCOc2ccccc2)cccc1[N+](=O)[O-]`, the “activity change, negative = inhibition” value was -7.24%.

`CCCCC1=CC2=CC(=O)C(C)(OC(=O)CC)C(=O)C2=CN1CCCOC(C)C` (configuration not stated): the “activity change, negative = inhibition” value is -25.2%.

Regarding `O=C1C(Cl)=C(N2CCOCC2)C(=O)N1c1ccccc1`, the “activity change, negative = inhibition” value is 62.2%.

Take `C=C(C)Cn1c(SCC(=O)NCc2ccco2)nc2sc3c(c2c1=O)CCC3`: the Potency was 44.7 µM (active).

For the molecule `O=C(CCS(=O)(=O)c1cc(Br)cc2c1N(C(=O)C1CC1)CC2)Nc1ccc(Br)cc1F`, the “activity change, negative = inhibition” value was -9.17%.

For `CCCC(=O)Nc1cc(C(=O)NCc2ccc(OC)cc2)ccc1S(=O)(=O)c1ccc(Cl)cc1`, the “activity change, negative = inhibition” value was 10.6%.

For the molecule `CCc1ccc(CN(C)Cc2nc(Cc3ccccc3)no2)nc1`, the “activity change, negative = inhibition” value was -21.7%.

Regarding `CC(NC(=O)c1cc2c(=O)n3ccccc3nc2n(C(C)C)c1=N)c1ccccc1` (configuration not stated), the “activity change, negative = inhibition” value was -1.78%.

Regarding `O=C(CCN1C(=O)c2ccccc2C1=O)Nc1cccc(F)c1`, the “activity change, negative = inhibition” value was -6.14%.

For `CC(C)(C)OC(=O)N1CCC(c2c(C(=O)NCCc3ccsc3)cnn2-c2ccc(F)cc2F)CC1`, the “activity change, negative = inhibition” value is 3.46%.

For `Cc1cc(S(=O)(=O)Nc2ccc(C(=O)NCC(c3ccco3)N3CCCC3)cc2)ccc1F` (configuration not stated), the “activity change, negative = inhibition” value was -8.98%.

On to `C#Cc1ccc([C@@H]2C=C(C(=O)O)O[C@H](OCCCCO)C2)cc1`, for which the Potency is 39.8 µM (active).

In the case of `COc1cc(NC(=O)c2noc3c2CSc2ccccc2-3)cc(OC)c1OC`, the Potency is 0.794 µM (active).

Take `CCN(Cc1ccccc1)S(=O)(=O)c1ccc2c(c1)CCCN2C(C)=O`: the “activity change, negative = inhibition” value is -1.01%.

Regarding `Cc1ccccc1NC(=O)Cn1c(=O)n(CCCCC(=O)NCc2ccccc2Cl)c(=O)c2ccccc21`, the “activity change, negative = inhibition” value is 14.5%.

As to `COC(=O)Cc1ccc(NC(=S)NCc2ccco2)cc1`, the “activity change, negative = inhibition” value is -28.3%.

For the molecule `O=Cc1c(N2CCN(c3cccc(Cl)c3)CC2)nc2ccccn2c1=O`, the “activity change, negative = inhibition” value is 3.7%.

As for `Cc1ccc(CCNC(=O)Cn2c(-c3cccs3)cc3cc(F)ccc32)cc1`, the “activity change, negative = inhibition” value is -2.72%.

Turning to `CCc1ccc(S(=O)(=O)c2nnn3c2nc(N2CCN(CC)CC2)c2sccc23)cc1`, the “activity change, negative = inhibition” value is 0.202%.

In the case of `COc1ccc(OC)c(NC(=O)C2CCCN(S(=O)(=O)c3ccc4c(c3)CCCC(=O)N4)C2)c1` (configuration not stated), the “activity change, negative = inhibition” value was 7.2%.

With `Cc1cc(C)c(NC(=O)CSc2nc3nccnc3c(=O)n2CCc2c[nH]c3ccccc23)c(C)c1`, the “activity change, negative = inhibition” value is -4.93%.

On to `Cc1cc(F)ccc1NC1(c2ccccc2)C(=O)c2ccccc2C1=O`, for which the “activity change, negative = inhibition” value was 8.18%.

In the case of `COC/C=C/C1=CC2=CC(=O)C(C)(OC(=O)CCC(=O)OC)C(=O)C2=CO1` (configuration not stated), the Potency is 3.98 µM (active).
